UHRF1 MBD2 ctr – human UHRF1 methylated DNA binding inhibitors; inhibition, % at 4.4 µM; 370,000 compounds, 0.75% hits; Q96T88; UHRF1 binding to methylated oligo, TR-FRET; in the data active = inhibition above about 21%;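 note: UHRF1 SRA domain binding a hemimethylated CpG hairpin DNA probe; 0% = median of test compound wells and 100% = reference inhibitor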
LEDGF integ inh – blocks HIV-1 LEDGF/p75-dependent DNA integration; TR-FRET IN-LEDGF/p75 DNA integration, Eu/Cy5; inhibition, % at 3.7 µM; 370,000 compounds, 0.64% hits; AID 743269;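 active = inhibition above the screen-wide mean plus 3 SD, cut at about 13% in these data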;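 note: signal is the Cy5 over europium emission ratio at 671 and 618 nm; 0% = plate median of compound wells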
ABHD5-PLIN5 inh – ABHD5-PLIN5 protein interaction inhibition; Q00G26+Q8WTS1; Split G. princeps luciferase complementation, luminescence, 4 h; inhibition, % at 4 µM; 360,000 compounds, 0.78% hits; AID 602281;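 active = inhibition above the mean inhibition across every tested compound plus 3 SD, cut at about 22% in these data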;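 note: 0% = DMSO only wells and the 100% control is not disclosed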
PRMT1 inh – blocks human protein arginine methyltransferase 1; 370,000 compounds, 1.3% hits; inhibition, % at 2.79 µM; Q99873; recombinant PRMT1, activity-based probe fluorescence polarization;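 active = inhibition above about 21% made by adding two undisclosed values, limit read from the data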
rCAG binder – r(CAG) repeat RNA binding; inhibition, % at 3 µM; TO-PRO-1 dye displacement fluorescence; 370,000 compounds, 1.3% hits;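 active = inhibition above the plate cutoff, the mean of all test compounds on that plate plus 3 SD, cut at about 35% in these data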;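 note: 0% = DMSO alone and 100% = 100 µM mitoxantrone as full dye displacement; higher means more dye released from RNA so lower well fluorescence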
MBD2 inh – inhibitors of human MBD2 binding to methylated oligonucleotide; TR-FRET; 370,000 compounds, 0.31% hits; Q9UBB5; inhibition, % at 4.4 µM; AID 686964; in the data active = inhibition above about 13%
Target sequence (Q9UBB5 whole entry, looked up): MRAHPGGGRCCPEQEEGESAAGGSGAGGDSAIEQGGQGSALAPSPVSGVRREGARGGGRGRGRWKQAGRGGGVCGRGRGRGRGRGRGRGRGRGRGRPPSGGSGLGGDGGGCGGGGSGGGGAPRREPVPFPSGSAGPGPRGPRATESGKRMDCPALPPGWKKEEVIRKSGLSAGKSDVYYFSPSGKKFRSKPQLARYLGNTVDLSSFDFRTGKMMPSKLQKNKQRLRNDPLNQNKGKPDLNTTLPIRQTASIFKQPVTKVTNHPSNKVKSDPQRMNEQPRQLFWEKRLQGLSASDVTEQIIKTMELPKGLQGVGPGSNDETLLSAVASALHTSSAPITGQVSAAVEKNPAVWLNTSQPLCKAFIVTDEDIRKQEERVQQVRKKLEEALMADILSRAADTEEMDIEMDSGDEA
* hit, by the source's call; . = no result given. Most compounds without a hit are left out; they make up all but 4.1% or so of the library.

SMILES | UHRF1 MBD2 ctr | LEDGF integ inh | ABHD5-PLIN5 inh | PRMT1 inh | rCAG binder | MBD2 inh
COCC(=O)N[C@@H]1C[C@@H]2O[C@H](CO)CC[C@@H]2O[C@@H]1CCc1ccc(-c2ccccc2)cc1 | 6.1 | -2.9 | . | 1.7 | 0.8 | 6.4
N[C@@H](C(=O)N[C@@H]1C(=O)N2C(C(=O)O)=C(Cl)CS[C@H]12)c1ccccc1 | 1.9 | 7.1 | -20.8 | 45.5* | 22.1 | -1.5
CSC(=NCc1ccc(F)cc1)NS(=O)(=O)c1cccs1 | 41.3* | 1.0 | -6.1 | 1.4 | 2.0 | -2.8
Cc1cccn2cc(-c3ccc(S(=O)(=O)N4CCCCC4)cc3)nc12 | 24.6* | -1.4 | -1.8 | -1.9 | -2.9 | 9.8
CC(=O)c1c(C)n(-c2ccccc2)c2ccc(OCC(O)CN3CCOCC3)cc12 (configuration not stated) | 83.2* | -3.6 | -2.0 | 1.1 | -6.9 | 0.1
CCCCNC(=O)CCNS(=O)(=O)c1ccc(Br)cc1 | -0.6 | 0.6 | -0.2 | -1.6 | -1.6 | -3.4
CCCc1ccc(-c2cc(NC(=O)Cc3c(C)[nH]c4ccccc34)ccc2N(C)c2cccnc2)cc1 | 3.7 | 5.8 | . | 1.1 | 15.4 | -0.6
C/C=C/c1ccc([C@H]2[C@@H](CN(CC(C)C)S(=O)(=O)c3ccccc3[N+](=O)[O-])N(C(=O)Nc3cccc(OC)c3)[C@H]2CO)cc1 | -0.8 | 1.1 | . | -2.7 | 11.0 | 2.0
Cn1cnnc1Sc1ccc(/C=C(\CCC(=O)O)c2nc3ccccc3s2)cc1[N+](=O)[O-] | -1.4 | 2.1 | -4.3 | -0.6 | 16.0 | -1.2
COCOCCn1cc(CN2CCS(=O)(=O)N(Cc3ccc(-c4ccncc4)cc3)C(CC(C)C)C2=O)nn1 (configuration not stated) | 24.2* | 0.9 | 6.4 | 0.8 | -1.3 | 5.1
CCN(C)C(=O)CN1C(=O)C2CCCCN2C(=O)c2ccccc21 (configuration not stated) | 4.0 | -4.3 | . | 1.1 | 6.5 | -3.1
COc1c(C)cc(Br)cc1C(=O)Nc1ccccc1N1CCN(C(=O)c2ccccc2)CC1 | 55.0* | -1.5 | -1.2 | 2.5 | -0.2 | 2.5
O=C1N=C(c2ccccc2)S/C1=C\c1cccs1 | -12.1 | -7.6 | -14.0 | 21.5* | 15.0 | -0.6
O=Cc1cn(CC(=O)Nc2ccc3c(c2)OCO3)c2ccccc12 | 35.3* | -3.6 | -1.9 | 1.8 | -3.0 | 5.6
O=C1c2ccccc2/C(=C\c2ccc(O[C@@H]3CCCCO3)cc2)N1c1ccccc1 | -0.4 | -0.6 | . | -0.9 | 7.2 | -1.7
Cc1ccc(-c2nn(-c3ccccc3)cc2C2CC(c3cccs3)=NN2C(=O)CCC(=O)O)cc1 (configuration not stated) | 8.0 | 0.1 | 2.4 | 2.4 | 15.4 | 4.0
O=C(Cc1ccccc1)N1O[C@H]2C=C[C@@H]1C2 | -0.7 | -1.4 | . | -5.0 | 3.0 | -2.8
O=C(CSC1=NC2(CCCCC2)N=C1c1ccccc1)Nc1ccc2c(c1)OCCO2 | 0.3 | -1.1 | -23.5 | 22.1* | 3.6 | -4.5
N=C1/C(=C\c2coc3ccc(O)cc3c2=O)C(=O)N=C2SC=CN12 | -9.5 | 8.2 | 4.6 | 30.9* | -168.5 | -6.7
CCOc1cccc(C=NNC(=O)C(=O)Nc2cccc(C(F)(F)F)c2)c1O | 0.8 | -6.2 | . | 1.7 | 7.8 | 3.2
COc1ccc(N2C(=O)c3n[nH]c(C(C)C)c3C2c2ccc(C)cc2)cc1 (configuration not stated) | 0.7 | -2.4 | . | -2.3 | -0.2 | 1.0
Cc1ccccc1N1CCN(C2CCCN(C(=O)CCN3CCCCC3=O)C2)CC1 (configuration not stated) | 24.4* | 4.3 | -1.4 | -5.3 | -6.0 | 1.4
COc1ccc(OC)c2sc(N(CCCN(C)C)C(=O)CCS(=O)(=O)c3ccccc3)nc12 | 4.2 | -5.1 | 39.5* | 10.7 | 0.3 | 1.1
CCOC(=O)C1=C(C)N(C)C(=O)NC1c1c(C)nn(-c2ccc(C)cc2)c1Cl (configuration not stated) | 23.4* | 0.4 | -4.0 | 1.8 | 4.0 | 3.8
O=S(=O)(Nc1ccc(-c2ccc3nncn3n2)cc1)c1cccc(F)c1 | 23.8* | -0.6 | -2.1 | 1.6 | 4.9 | 8.7
SMILES | UHRF1 MBD2 ctr | LEDGF integ inh | ABHD5-PLIN5 inh | PRMT1 inh | rCAG binder | MBD2 inh
CC1=CC2C3C(=O)N(c4ccccc4)C(=O)C3C1C(=O)C2(O)C(C)C (configuration not stated) | -1.3 | -1.4 | . | 5.3 | 0.9 | 3.1
CC(/C=N/n1c(-c2ccco2)n[nH]c1=S)=C\c1ccco1 | -1.8 | 9.5 | 1.8 | 11.4 | 10.3 | -3.7
C=CCNC(=O)/C(C#N)=C/c1ccccc1Cl | 1.3 | 3.7 | 6.2 | 2.2 | 3.8 | 4.0
N#CCCCc1cn(-c2cccc(-c3noc4c3C(=O)N(CC(=O)N3CCOCC3)CC4)c2)nn1 | 3.8 | -0.2 | . | -1.0 | -0.2 | -1.6
Cc1ccc2oc(Nc3nc(-c4ccccc4)cc(=O)[nH]3)nc2c1 | 75.0* | -4.5 | . | -1.5 | 21.1 | -7.2
CC(=O)c1c(C)[nH]c(C(=O)OCc2nnc(-c3ccc([N+](=O)[O-])cc3)o2)c1C | -0.2 | 0.2 | 11.4 | 24.3* | 8.8 | -2.4
Cn1c(-c2ccc3c(c2)OCO3)cnc1NCc1ccccc1 | -0.8 | -0.8 | -1.0 | 0.5 | 0.8 | 2.0
O=C(N/N=C\C=C\c1ccco1)C1COc2ccccc2O1 (configuration not stated) | 1.8 | -1.7 | 22.5* | 10.8 | 18.1 | 9.1
COC(=O)COc1ccc(/C=C2/NC(=O)N(CC(=O)OC)C2=O)cc1 | -2.0 | -2.9 | 0.5 | 1.6 | 1.1 | -2.9
CCOCCCNC(=O)C1CCN(S(=O)(=O)c2cc3c(cc2Br)CCN3C(=O)CC)CC1 | -0.4 | -0.5 | . | -0.6 | 4.0 | -4.2
COc1cccc(-c2nc(NCc3ccco3)c3ccccc3n2)c1O | 2.6 | -0.1 | -2.0 | -0.6 | 21.7 | -0.2
Cc1ccc2cc(CN(CC3CCCO3)C(=O)Nc3ccccc3F)c3nnnn3c2c1 (configuration not stated) | -0.8 | 3.9 | 8.9 | -2.2 | 0.8 | 1.9
COC(=O)Oc1nsnc1N1CCOCC1 | 7.7 | 2.8 | -19.4 | 81.4* | 1.3 | -2.1
CN(C)[C@@H]1CCN(c2cccc3c2S(=O)(=O)N(C2CC2)CCCO3)C1 | 1.1 | -3.4 | . | 0.5 | 4.6 | -4.2
COCCCNC(=O)C[C@@H]1C(=O)N(CCc2ccc(Cl)cc2)C2=CCCCC[C@]21C(=O)OC | 1.2 | -0.9 | . | 4.5 | 5.6 | 5.2
CCc1ccc(CN2CCC(C(=O)Nc3ccc(Oc4ccccc4)nc3)CC2)o1 | 42.8* | 1.8 | -9.2 | -2.8 | -7.0 | -3.5
CN(CC#CC1(O)c2ccccc2-c2ccccc21)Cc1ccccc1 | 22.8* | 2.5 | 0.6 | -0.5 | -2.5 | 10.1
CCN(C(=O)COC(=O)c1ccccc1NCCO)c1cccc2ccccc12 | 91.0* | -1.7 | 5.6 | 1.6 | -6.5 | 4.5
O=C(NCc1ccc(Cl)cc1)OCCN1C(=O)CCC12CCC(c1ccccc1)CC2 (configuration not stated) | -0.4 | -2.7 | . | -0.7 | 0.9 | -1.4
O=S(=O)(NC1CCCC1)c1ccc(S(=O)(=O)N2CCN(c3ccccc3)CC2)cc1 | -2.5 | 2.2 | -3.5 | -2.4 | -0.7 | 3.4
Cc1occc1-c1nnc(SCC(=O)Nc2nc3ccccc3s2)o1 | 23.1* | 3.1 | 3.1 | 2.9 | 3.4 | -1.3

Bioassay records deposited in PubChem by The Scripps Research Institute Molecular Screening Center.
